Data as given in PubChem BioAssay (NCATS).
Results filed as inconclusive are left out. Active and inactive are the calls of the source. Unless noted, the call rests on the fitted dose curve; in most records, active means well fitted curve in the direction sought with a large enough effect; inconclusive means small, poorly fitted or top-dose-only effect, or another doubt; inactive means no such curve, though single readings can be large; an effect the other way counts as inactive or inconclusive.

Legend:
[1] = biological target: Lysosomal acid glucosylceramidase (Homo sapiens) (UniProt P04062); test: Glucocerebrosidase-p2 (AID 348; in the data active means potency below about 10 µM; further: potency means the concentration at half of the fitted maximal effect); conditions: purified GBA, blue fluorogenic substrate, 40 min
How it was run: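 Normal human glucocerebrosidase (0.2 nM) with blue fluorogenic substrate (80 uM final) in citrate/phosphate pH 5.9 with 10mM sodium taurocholate, 0.01% tween-20; 40 min RT, NaOH/glycine stop; fluorescence Ex 365/Em 440; AC50 from a titration from 0.6 nM upwards.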

[2] = biological target: Cytochrome P450 1A2 (Homo sapiens) (UniProt P05177); test: p450-cyp1a2 (AID 410; calls by dose curve; further: potency means the concentration at half of the fitted maximal effect); conditions: recombinant CYP1A2, luciferin-ME demethylation, luminescence; series mostly up to 57 µM
How it was run: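 O-Demethylation of luciferin 6' methyl ether by human CYP1A2 is monitored as luciferase luminescence. Substrate sits at Km (100uM); enzyme is 20nM. Values are scaled to 57 uM furafylline as maximal inhibition.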

[3] = NFAT Signaling Pathway (AID 444; active means well fitted curve in either direction with a large enough effect, not every such curve was filed as active;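 further: carbachol stimulus at about its EC50 of 1 µM final; on the % scale 0 is the no-effect control and ±100 the full control effect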); conditions: Jurkat NFAT-bla M1, carbachol, beta-lactamase ratio, 5 h; at 7.69 µM (top of the series) unless noted
How it was run: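 Jurkat cells with NFAT-driven β-lactamase reporter and co-expressed M1 receptor, stimulated with carbachol (final 1 uM, ~EC50), compound titration, 5 h at 37 °C. CCF4 loaded 1 h at RT; 460/530 nm ratio gave %activity and AC50.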

[4] = biological target: Glucocorticoid receptor (Homo sapiens) (UniProt P04150); test: GR-GFP Redistribution (AID 450;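 active means compounds whose dose series gives a full or clear partial fitted curve of increased nuclear translocation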; further: potency means the concentration at half of the fitted maximal effect); conditions: U2OS GR-GFP nuclear translocation, laser cytometry, 2 h
[5] = biological target: Glucocorticoid receptor (Homo sapiens) (UniProt P04150); test: GR-EFC Redistribution (AID 451; calls by dose curve; further: potency means the concentration at half of the fitted maximal effect); conditions: CHO-K1 GR-EFC translocation, beta-gal luminescence, 2 h
How it was run: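 CHO-K1 cells expressing nuclear EA and GR-ED fragments of b-gal; compounds titrated up to 46 uM final, 2 h at 37 C. GR nuclear translocation read as complemented b-gal luminescence after 1 h RT detection.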

[6] = biological target: Mitogen-activated protein kinase 10 (Mus musculus) (UniProt Q61831); test: JNK3 AlphaScreen Assay (AID 530; active means well fitted curve in either direction with a large enough effect, not every such curve was filed as active;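 further: kinase came from lysate of stimulated human HepG2 cells; signal reports phosphorylation of biotinylated GST-cJun 1-79 at Ser73 with 10 µM ATP; on the % scale 0 is the no-effect control and ±100 the full control effect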); conditions: JNK3 lysate, c-Jun phosphorylation; series mostly up to 57.1 µM
How it was run: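 Activity was read by AlphaScreen after JNK3-containing HepG2 lysate (cytokine pre-activated) phosphorylated biotinylated GST-cJun with 10 uM ATP at room temperature. Phospho-Ser73 cJun antibody with Protein-A acceptor beads provided detection.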

[7] = biological target: Cytochrome P450 3A4 (Homo sapiens) (UniProt P08684); test: qHTS Assay for Inhibitors and Substrates of Cytochrome P450 3A4 (AID 884); conditions: recombinant CYP3A4, Luciferin-PPXE luminescence; series mostly up to 57.1 µM; further: potency means the concentration at half of the fitted maximal effect; nearly all actives have a fitted effect of over 50% in size
How it was run: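 Luminescent readout of luciferin produced by CYP3A4 (20 nM) dealkylation of Luciferin-PPXE, 25 uM (its KM). NADPH-driven reaction ran 60 min at RT after 10 min compound preincubation; data scaled to 57 uM ketoconazole as 100% inhibition.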

[8] = biological target: Cytochrome P450 3A4 (Homo sapiens) (UniProt P08684); test: qHTS Assay for Activators of Cytochrome P450 3A4 (AID 885); conditions: recombinant CYP3A4, Luciferin-PPXE luminescence, 60 min; series mostly up to 57.1 µM; further: nearly all actives have a fitted effect of over 65% in size
How it was run: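 Using 20nM recombinant human CYP3A4 in potassium phosphate (200mM), substrate Luciferin-PPXE at 25uM, luminescent luciferin detection followed a 60-min RT NADPH reaction; data scaled to 57 uM ketoconazole.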

[9] = qHTS Assay for Lipid Storage Modulators (AID 1519; calls by dose curve); conditions: Drosophila S3 cells, BODIPY lipid droplet/cell ratio, laser cytometry, cells loaded with oleic acid; for activity change, negative = inhibition: at 57.5 µM (top of the series)
How it was run: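 Cells seeded at 5,000 per well were treated with compounds over a concentration series and loaded with oleic acid (400 uM, as added). Lipid droplet fluorescence (488 nm excitation, 500-530 nm channel) was read by laser-scanning cytometry and normalized to 20 uM Triacsin C.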

[10] = biological target: Dual specificity protein kinase CLK4 (Homo sapiens) (UniProt Q9HAZ1); test: qHTS Assay for Inhibitors of CDC-like Kinase 4 (Kinase-Glo Assay) (AID 1770); conditions: recombinant Clk4, Kinase-Glo ATP depletion luminescence; series mostly up to 66.7 µM; further: nearly all actives have a fitted effect of over 65% in size; further: potency means the concentration at half of the fitted maximal effect
How it was run: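 Luminescent ATP-depletion read-out (Kinase-Glo) after 4.5 h room-temperature reaction of Clk4 (25 nM final) with RS peptide (100 uM) and ATP (1 uM), pH 7.5 Tris buffer with MgCl2 and DTT.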

[11] = biological target: Dual specificity protein kinase CLK4 (Homo sapiens) (UniProt Q9HAZ1); test: qHTS Assay for Inhibitors of CDC-like Kinase 4 (ADP-Glo Assay) (AID 1771); conditions: recombinant CLK4, ADP-Glo luminescence; series mostly up to 80 µM; further: nearly all actives have a fitted effect of over 70% in size; further: potency means the concentration at half of the fitted maximal effect
How it was run: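 Compounds are pin-transferred onto substrate mix (100 uM RS peptide, 1 uM ATP), then 25 nM Clk4 is added. After 1 hr at room temperature, ADP-Glo reagent runs 45 min, detection reagent 30 min, then luminescence is read.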

[12] = biological target: Ubiquitin carboxyl-terminal hydrolase 1 (Homo sapiens) (UniProt O94782); test: Inhibitors of USP1/UAF1: Pilot qHTS (AID 504865); conditions: purified USP1/UAF1, Ub-rhodamine cleavage fluorescence; series mostly up to 54.9 µM;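 further: rhodamine fluorescence freed from ubiquitin-rhodamine substrate followed over time; top concentration of the series differs between compounds; on the % scale 0 is the no-effect control and ±100 the full control effect; nearly all actives have a fitted effect of over 35% in size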
How it was run: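 Deubiquitinase activity followed as kinetic rhodamine fluorescence release from 150 nM Ub-Rho. 1 nM USP1/UAF1 with compound, after 15 min room-temperature preincubation, in HEPES pH 7.8 buffer containing TCEP, EDTA, BSA and Tween-20.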

[13] = Counterscreen qHTS for small molecule stabilizers of the endoplasmic reticulum resident proteome: GLuc-NoTag assay (AID 1508627); conditions: Gaussia luciferase NoTag secretion counterscreen, luminescence, thapsigargin 100 nM for final 4 h; series mostly up to 76.4 µM;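 further: 0% = thapsigargin alone and -100% = DMSO vehicle control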
How it was run: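 Counterscreen line: SH-SY5Y-GLuc-NoTag. Seed, 5 h; compound, 19 h; thapsigargin 100 nM, 4 h; 37C/5% CO2. Readout: secreted GLuc luminescence, coelenterazine 0.07x final, no lysis.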

[14] = AP1 Signaling Pathway (AID 357; active means well fitted curve in either direction with a large enough effect, not every such curve was filed as active;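 further: ME-180 reporter cells stimulated with EGF at its EC50 level; on the % scale 0 is the no-effect control and ±100 the full control effect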); conditions: ME-180 AP-1-bla reporter, EGF-induced, beta-lactamase ratio, 5 h; at 7.69 µM (top of the series) unless noted
How it was run: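 Cells are seeded overnight, exposed to compound titrations and an EC50 level of EGF for 5 hours at 37 °C, then loaded with CCF4 dye for 2.5 hours. Beta-lactamase activity under the AP-1 element is read as a blue/green ratio.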

[15] = Stat Signaling Pathway (AID 446; active means well fitted curve in either direction with a large enough effect, not every such curve was filed as active;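 further: ME-180 cervical cancer cells given 40 pM IL-6 alongside compound; SIE-controlled beta-lactamase reporter measured as 460/530 nm FRET emission ratio; on the % scale 0 is the no-effect control and ±100 the full control effect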); conditions: ME-180 (cervical carcinoma) SIE beta-lactamase reporter, IL-6 stimulated, 5 h; at 7.69 µM (top of the series) unless noted
How it was run: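 Overnight-plated ME-180 cells bearing a STAT Inducible Element beta-lactamase reporter; 5 h co-exposure to compound and 40 pM IL-6; values normalized to 300 pM IL-6 and 125 nM JAK inhibitor controls.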

[16] = biological target: Dual specificity protein kinase CLK4 (Homo sapiens) (UniProt Q9HAZ1); test: qHTS Assay for Inhibitors of CDC-like Kinase 4 (ADP-FP Assay) (AID 1795); conditions: Transcreener ADP fluorescence polarization; series mostly up to 50 µM; further: nearly all actives have a fitted effect of over 60% in size; further: potency means the concentration at half of the fitted maximal effect
How it was run: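 Kinase activity was measured as ADP production using Transcreener orange tracer (4 nM) and ADP antibody (1 ug/mL) fluorescence polarization, with ADP calculated from a calibration curve. The 1 h reaction contained 6.25 nM Clk4, 1 uM ATP and 100 uM RS peptide at pH 7.5 with Mg2+.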

[17] = Confirmatory qHTS for small molecule stabilizers of the endoplasmic reticulum resident proteome: Secreted ER Calcium Modulated Protein (SERCaMP) assay (AID 1508628); conditions: SERCaMP secreted luciferase ER calcium/proteostasis reporter; series mostly up to 76.3 µM; further: nearly all actives have a fitted effect of over 40% in size; further: potency means the concentration at half of the fitted maximal effect
How it was run: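 Reporter secretion upon ER calcium depletion (100 nM thapsigargin, 4 h, 37C) is measured as medium luminescence with coelenterazine, after 16 h compound pretreatment of SH-SY5Y-GLuc-SERCaMP cells; primary at three concentrations up to 38.3 uM, follow-up at 11 (up to 76.6 uM).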

[18] = Cell Viability qHTS for small molecule stabilizers of the endoplasmic reticulum resident proteome (AID 1508629); conditions: cell viability counter-screen, 100 nM thapsigargin for final 4 h
[19] = biological target: Cytochrome P450 2C19 (Homo sapiens) (UniProt P33261); test: qHTS Assay for Inhibitors and Substrates of Cytochrome P450 2C19 (AID 899); conditions: recombinant CYP2C19, luciferin-H EGE luminescence; series mostly up to 57.1 µM; further: potency means the concentration at half of the fitted maximal effect; nearly all actives have a fitted effect of over 60% in size
How it was run: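 Signal comes from luciferase acting on luciferin released by CYP2C19-mediated hydroxylation of Luciferin-H EGE, 10uM (KM). Assay mix: 5nM enzyme, 50mM KPO4; 60 min at 37C with NADPH regeneration. Data normalized against 57uM ketoconazole.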

[20] = biological target: 3',5'-cyclic-AMP phosphodiesterase 4B (Homo sapiens) (UniProt Q07343); test: qHTS Assay for Inhibitors of PDE-IV (AID 607; active means well fitted activation curve with a large enough effect in the main read-out, with a control signal flat, not every such curve was filed as active; further: % of control where 0% means no effect); conditions: HEK293 ACTOne CNG channel cells, membrane potential fluorescence; series mostly up to 22.9 µM
How it was run: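 Live HEK293 cells with a modified cyclic nucleotide-gated (CNG) channel report intracellular cAMP via membrane-potential dye fluorescence (ex 535/em 590 nm). Endogenous PDE-IV was targeted. Compounds were tested at up to 22.9 uM final; RO 20-1724 100 uM served as control.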

[21] = measured here: cell count channel max response
[22] = measured here: lipid channel max response

Chain of Cytochrome P450 3A4 (Homo sapiens) (P08684 whole entry, looked up): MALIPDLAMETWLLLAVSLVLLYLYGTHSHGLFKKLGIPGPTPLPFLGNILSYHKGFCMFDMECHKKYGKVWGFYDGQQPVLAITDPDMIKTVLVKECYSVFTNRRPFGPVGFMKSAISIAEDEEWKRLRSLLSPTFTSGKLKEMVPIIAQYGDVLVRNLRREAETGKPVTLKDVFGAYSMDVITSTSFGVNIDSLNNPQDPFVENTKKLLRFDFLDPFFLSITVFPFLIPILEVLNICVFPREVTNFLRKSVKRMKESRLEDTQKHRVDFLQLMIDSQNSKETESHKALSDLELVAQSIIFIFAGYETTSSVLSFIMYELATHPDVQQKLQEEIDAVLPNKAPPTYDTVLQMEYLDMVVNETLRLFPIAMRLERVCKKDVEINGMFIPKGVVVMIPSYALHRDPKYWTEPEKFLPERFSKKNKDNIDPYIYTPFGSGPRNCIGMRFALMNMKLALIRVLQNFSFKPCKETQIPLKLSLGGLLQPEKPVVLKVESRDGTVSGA
Chain of Ubiquitin carboxyl-terminal hydrolase 1 (Homo sapiens) (O94782 whole entry, looked up): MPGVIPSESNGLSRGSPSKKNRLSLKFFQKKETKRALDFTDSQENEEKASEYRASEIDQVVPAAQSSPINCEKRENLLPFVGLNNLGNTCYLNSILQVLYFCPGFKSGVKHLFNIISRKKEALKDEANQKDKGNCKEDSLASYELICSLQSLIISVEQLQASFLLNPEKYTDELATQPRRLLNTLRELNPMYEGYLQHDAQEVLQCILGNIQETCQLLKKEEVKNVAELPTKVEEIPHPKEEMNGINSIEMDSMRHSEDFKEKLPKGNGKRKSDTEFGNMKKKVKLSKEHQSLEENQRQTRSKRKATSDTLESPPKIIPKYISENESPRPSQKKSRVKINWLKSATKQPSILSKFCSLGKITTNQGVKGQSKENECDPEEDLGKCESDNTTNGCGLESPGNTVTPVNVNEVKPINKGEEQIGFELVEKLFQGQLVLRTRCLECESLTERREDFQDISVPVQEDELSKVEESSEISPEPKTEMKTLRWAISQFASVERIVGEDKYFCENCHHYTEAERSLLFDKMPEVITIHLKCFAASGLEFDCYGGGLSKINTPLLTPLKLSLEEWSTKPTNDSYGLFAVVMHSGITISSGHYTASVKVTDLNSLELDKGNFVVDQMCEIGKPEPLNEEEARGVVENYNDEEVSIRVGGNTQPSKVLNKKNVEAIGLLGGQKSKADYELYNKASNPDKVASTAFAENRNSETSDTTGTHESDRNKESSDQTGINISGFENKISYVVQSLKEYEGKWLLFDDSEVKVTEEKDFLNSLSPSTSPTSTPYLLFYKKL
Chain of Cytochrome P450 1A2 (Homo sapiens) (P05177 whole entry, looked up): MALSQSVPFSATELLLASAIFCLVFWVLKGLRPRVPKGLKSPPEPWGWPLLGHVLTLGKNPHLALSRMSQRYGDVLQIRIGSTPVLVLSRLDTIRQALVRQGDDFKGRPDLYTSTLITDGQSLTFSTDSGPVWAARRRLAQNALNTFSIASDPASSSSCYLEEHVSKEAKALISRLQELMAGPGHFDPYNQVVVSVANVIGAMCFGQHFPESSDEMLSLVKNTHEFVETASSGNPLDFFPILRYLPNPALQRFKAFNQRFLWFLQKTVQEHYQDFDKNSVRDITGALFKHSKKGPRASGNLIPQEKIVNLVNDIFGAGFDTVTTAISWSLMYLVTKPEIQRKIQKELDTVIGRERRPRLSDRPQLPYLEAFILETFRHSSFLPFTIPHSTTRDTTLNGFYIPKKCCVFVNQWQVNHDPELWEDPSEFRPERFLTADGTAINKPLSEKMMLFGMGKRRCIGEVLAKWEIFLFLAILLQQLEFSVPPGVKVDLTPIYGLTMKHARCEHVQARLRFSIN
Chain of Glucocorticoid receptor (Homo sapiens) (P04150 whole entry, looked up, the tested form may be a part): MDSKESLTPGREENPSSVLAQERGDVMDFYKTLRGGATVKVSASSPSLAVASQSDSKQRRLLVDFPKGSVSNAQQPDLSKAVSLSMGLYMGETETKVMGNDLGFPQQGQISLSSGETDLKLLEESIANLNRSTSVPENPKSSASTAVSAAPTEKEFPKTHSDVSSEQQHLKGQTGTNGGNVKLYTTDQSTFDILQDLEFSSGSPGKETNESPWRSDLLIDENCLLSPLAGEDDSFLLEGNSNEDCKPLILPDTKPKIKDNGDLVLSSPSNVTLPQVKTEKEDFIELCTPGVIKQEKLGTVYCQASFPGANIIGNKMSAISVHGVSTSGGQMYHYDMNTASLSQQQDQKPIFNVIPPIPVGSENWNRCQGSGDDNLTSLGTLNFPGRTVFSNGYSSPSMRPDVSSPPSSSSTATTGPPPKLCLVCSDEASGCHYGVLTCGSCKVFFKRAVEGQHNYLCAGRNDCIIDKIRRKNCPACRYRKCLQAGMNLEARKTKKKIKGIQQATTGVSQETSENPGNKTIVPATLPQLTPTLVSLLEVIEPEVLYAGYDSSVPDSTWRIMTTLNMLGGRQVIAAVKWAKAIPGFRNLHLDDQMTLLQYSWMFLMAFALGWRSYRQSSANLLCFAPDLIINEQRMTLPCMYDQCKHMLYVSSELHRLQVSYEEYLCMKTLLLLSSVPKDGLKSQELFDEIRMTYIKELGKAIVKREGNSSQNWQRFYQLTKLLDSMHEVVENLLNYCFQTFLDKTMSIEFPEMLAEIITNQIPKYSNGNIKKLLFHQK
Chain of Lysosomal acid glucosylceramidase (Homo sapiens) (P04062 whole entry, looked up): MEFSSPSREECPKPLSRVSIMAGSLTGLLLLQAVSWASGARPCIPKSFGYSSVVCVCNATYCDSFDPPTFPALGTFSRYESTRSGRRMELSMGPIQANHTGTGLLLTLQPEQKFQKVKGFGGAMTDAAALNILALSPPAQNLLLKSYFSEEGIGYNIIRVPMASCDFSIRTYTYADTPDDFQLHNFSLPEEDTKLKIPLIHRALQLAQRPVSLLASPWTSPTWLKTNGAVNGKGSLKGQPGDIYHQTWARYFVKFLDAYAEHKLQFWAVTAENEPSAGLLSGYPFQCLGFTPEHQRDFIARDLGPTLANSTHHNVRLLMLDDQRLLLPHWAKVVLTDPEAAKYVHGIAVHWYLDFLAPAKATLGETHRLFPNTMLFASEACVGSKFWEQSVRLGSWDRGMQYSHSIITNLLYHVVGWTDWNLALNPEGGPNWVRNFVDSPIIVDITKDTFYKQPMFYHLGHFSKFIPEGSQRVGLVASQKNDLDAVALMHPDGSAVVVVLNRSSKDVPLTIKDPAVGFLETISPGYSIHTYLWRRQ
Chain of Dual specificity protein kinase CLK4 (Homo sapiens) (Q9HAZ1 whole entry, looked up): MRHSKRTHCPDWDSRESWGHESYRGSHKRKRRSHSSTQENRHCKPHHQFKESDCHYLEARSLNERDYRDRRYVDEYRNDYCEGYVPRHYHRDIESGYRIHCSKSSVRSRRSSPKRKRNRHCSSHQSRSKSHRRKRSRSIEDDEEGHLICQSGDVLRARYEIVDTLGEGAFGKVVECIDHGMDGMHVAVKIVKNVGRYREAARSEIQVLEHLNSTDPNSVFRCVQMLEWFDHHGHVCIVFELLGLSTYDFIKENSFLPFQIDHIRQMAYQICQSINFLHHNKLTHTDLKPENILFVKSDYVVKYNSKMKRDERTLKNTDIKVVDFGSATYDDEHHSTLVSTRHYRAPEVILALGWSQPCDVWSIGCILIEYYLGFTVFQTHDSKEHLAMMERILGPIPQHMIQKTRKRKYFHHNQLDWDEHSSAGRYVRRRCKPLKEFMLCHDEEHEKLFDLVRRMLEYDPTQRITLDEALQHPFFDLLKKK
Chain of Cytochrome P450 2C19 (Homo sapiens) (P33261 whole entry, looked up): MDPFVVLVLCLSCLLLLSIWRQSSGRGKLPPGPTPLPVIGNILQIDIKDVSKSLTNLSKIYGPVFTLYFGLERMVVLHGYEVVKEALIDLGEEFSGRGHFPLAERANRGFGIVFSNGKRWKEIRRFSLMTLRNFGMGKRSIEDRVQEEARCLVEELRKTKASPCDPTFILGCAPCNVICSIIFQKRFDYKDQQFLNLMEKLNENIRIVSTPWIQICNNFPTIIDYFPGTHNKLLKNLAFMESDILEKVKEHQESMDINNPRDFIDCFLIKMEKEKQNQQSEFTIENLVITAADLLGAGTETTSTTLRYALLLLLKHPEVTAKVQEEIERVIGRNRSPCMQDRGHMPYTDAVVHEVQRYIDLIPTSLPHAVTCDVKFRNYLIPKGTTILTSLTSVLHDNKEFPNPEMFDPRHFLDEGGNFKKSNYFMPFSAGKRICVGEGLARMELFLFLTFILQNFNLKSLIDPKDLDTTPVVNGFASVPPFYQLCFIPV
Chain of 3',5'-cyclic-AMP phosphodiesterase 4B (Homo sapiens) (Q07343 whole entry, looked up): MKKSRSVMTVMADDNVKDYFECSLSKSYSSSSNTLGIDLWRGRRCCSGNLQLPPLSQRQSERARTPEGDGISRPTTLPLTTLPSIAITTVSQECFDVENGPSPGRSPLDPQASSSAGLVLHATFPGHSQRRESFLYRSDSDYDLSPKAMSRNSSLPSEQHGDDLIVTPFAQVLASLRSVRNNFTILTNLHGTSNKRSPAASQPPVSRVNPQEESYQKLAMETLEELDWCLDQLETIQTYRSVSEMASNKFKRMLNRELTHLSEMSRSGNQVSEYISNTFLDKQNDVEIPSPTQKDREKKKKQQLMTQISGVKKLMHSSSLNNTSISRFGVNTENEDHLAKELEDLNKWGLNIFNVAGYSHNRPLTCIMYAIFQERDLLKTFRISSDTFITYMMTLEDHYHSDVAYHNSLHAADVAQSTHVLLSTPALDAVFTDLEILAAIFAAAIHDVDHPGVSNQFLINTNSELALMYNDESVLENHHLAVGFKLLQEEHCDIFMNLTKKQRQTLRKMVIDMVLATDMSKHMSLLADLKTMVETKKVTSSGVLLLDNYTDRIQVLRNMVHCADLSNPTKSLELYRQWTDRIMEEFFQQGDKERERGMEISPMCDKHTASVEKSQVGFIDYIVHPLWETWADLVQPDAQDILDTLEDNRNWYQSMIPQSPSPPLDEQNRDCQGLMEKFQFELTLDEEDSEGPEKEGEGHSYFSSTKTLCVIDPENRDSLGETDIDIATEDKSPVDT

CN1CCN(c2ncnc3ccc(-c4ccccc4Cl)cc23)CC1
active: Potency [2] 1.58 µM | Potency [7] 5.01 µM | Potency [10] 25.1 µM | Potency [11] 28.2 µM
10.9%: max response [9, 21]
inactive: Potency [1] > 11.4 µM | activity change, negative = inhibition [3] -23.1% | Potency [4] > 46 µM | Potency [5] > 46 µM | outcome [6] | Potency [8] | activity change, negative = inhibition [9] -1.72% | Potency [12] | Potency [13]
-1.45%: max response [9, 22]

O=c1c(CCc2ccccc2)nc2cnc(N3CCNCC3)nc2n1C1CC1
18.1%: max response [9, 22]
16.7%: max response [9, 21]
inactive: Potency [1] > 11.4 µM | activity change, negative = inhibition [14] -9.21% | activity change, negative = inhibition [3] -7.73% | activity, negative = inhibition [15] -12.8% | Potency [4] > 9.22 µM | Potency [5] > 46 µM | outcome [6] | Potency [8] | activity change, negative = inhibition [9] 2.72% | Potency [10] | Potency [11] | Potency [16] | Potency [12] | Potency [13]

O=c1c(CCc2ccccc2)nc2cnc(N3CCNCC3)nc2n1Cc1ccc(F)cc1
active: Potency [2] 10 µM
11.7%: max response [9, 22]
inactive: activity change, negative = inhibition [14] -10.5% | activity, negative = inhibition [15] 16.5% | Potency [4] > 9.22 µM | Potency [5] > 46 µM | outcome [6] | activity change, negative = inhibition [9] 2.57% | Potency [17] | max response [18] -14.8%
12.8%: max response [9, 21]

CN(C)c1ncc2ncc(=O)n(CCc3ccccc3)c2n1
active: Potency [2] 0.794 µM | Potency [19] 2 µM | Potency [10] 6.31 µM | Potency [16] 5.01 µM | Potency [17] 39.8 µM
inactive: Potency [1] > 11.4 µM | activity change, negative = inhibition [14] -21.4% | activity change, negative = inhibition [3] -10.8% | activity, negative = inhibition [15] -10.8% | Potency [4] > 9.22 µM | Potency [5] > 46 µM | outcome [6] | Potency [12]

CN1CCN(c2ncc3nc(-c4cccs4)c(=O)n(-c4ccccc4)c3n2)CC1
22.3%: max response [9, 21]
18.9%: max response [9, 22]
inactive: Potency [1] > 11.4 µM | Potency [4] > 9.22 µM | Potency [5] > 46 µM | outcome [6] | Potency [20] | Potency [8] | activity change, negative = inhibition [9] -0.619% | Potency [10] | Potency [11] | Potency [16] | Potency [12] | Potency [13]
active: Potency [2] 3.16 µM
